Results on 38 compounds are retold here after PubChem BioAssay (Tox21).

Results filed as inconclusive are left out. A call without a number means that no potency is given here. Unmarked numbers belong to inactive results. Calls of active or inactive are those of the source. Calls come from the whole dose curve; as a rule, active = well fitted activation curve with a large enough effect in the repeat runs; inconclusive = weak or mixed curves; inactive = flat fitted curve, though single readings scatter.

The nature of the assay: A CellTox Green Cytotoxicity Assay to monitor cytotoxicity in HepG2 cells - 24 hour (AID 1224878). Note: nearly all actives have a fitted effect of over 45% in size. Conditions: CellTox Green fluorescence; series mostly up to 76.8 µM. In short, it runs like this: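 Using 1536-well format, dye-containing HepG2 suspension was seeded, allowed 5 h at 37 C/5% CO2, dosed by pintool with compounds, positive and negative controls, and imaged for fluorescence across 40 h.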
`O=C(O)CCCCCCCCCC(=O)O`: the Potency entry was “inactive”.

Turning to `Cc1ccccc1C#N`, the Potency entry was “inactive”.

For `CC(=O)SCC(CC(=O)c1ccc(C)cc1)C(=O)O` (stereo not drawn), the Potency entry is “inactive”.

As for `NCC1CCC(C(=O)Oc2ccc(CCC(=O)O)cc2)CC1` (stereo not drawn), the Potency entry was “inactive”.

On to `CCN1CCN(C(=O)N[C@@H](C(=O)N[C@@H]2C(=O)N3[C@@H]2SC(C)(C)[C@H]3C(=O)O)c2ccccc2)C(=O)C1=O`, for which the Potency entry is “inactive”.

`COc1cc(S(N)(=O)=O)cc(C(=O)O)c1OC`: the Potency entry is “inactive”.

On to `C/C(=N\O)c1ccc(OCC(=O)N2CCCCC2)cc1`, for which the Potency entry was “inactive”.

Turning to `CC(C)(C)C(=O)CC(=O)C(C)(C)C`, the Potency entry was “inactive”.

In the case of `CC(=O)Oc1ccc(C(C)=O)cc1`, the Potency result is “inactive”.

Turning to `NC[C@H]1O[C@H](O[C@H]2[C@H](O)[C@@H](O[C@H]3O[C@H](CO)[C@@H](O)[C@H](N)[C@H]3O)[C@H](N)C[C@@H]2N)[C@H](N)[C@@H](O)[C@@H]1O`, the cytotoxicity was -0.281% [at 15.8 µM].

`CCCc1ncc(C(=O)O)s1`: the Potency entry was “inactive”.

With `CCCCC(CC)CCC(CC(C)C)OS(=O)(=O)O` (stereo not drawn), the Potency entry was “inactive”.

As for `O=C[C@@H](O)[C@H](O)[C@H](O)CO`, the Potency result was “inactive”.

For `COC(C)(C)CC(C)=O`, the Potency result is “inactive”.

In the case of `CC(C)(O)CCCC1=CCC(C=O)CC1` (stereo not drawn), the Potency result is “inactive”.

For the compound `O=S(=O)(O)c1ccc(Cl)cc1`, the Potency result is “inactive”.

On to `CC(C)(C)OC=O`, for which the Potency result is “inactive”.

Regarding `BrCCOc1ccccc1`, the Potency entry is “inactive”.

For `CN(C)CCc1c[nH]c2ccc(C[C@H]3COC(=O)N3)cc12`, the Potency result was “inactive”.

For `CCCCCCCCCCCCCCCC(=O)OC`, the cytotoxicity was -19.7% [at 15.8 µM].

With `CC(C)CC(O)Cc1ccccc1` (stereo not drawn), the Potency entry was “inactive”.

`CCCCCCC(O)CO` (stereo not drawn): the Potency result is “inactive”.

For the compound `CN1C(CCl)Nc2cc(Cl)c(S(N)(=O)=O)cc2S1(=O)=O` (stereo not drawn), the Potency entry is “inactive”.

On to `CCCCNCC`, for which the Potency entry was “inactive”.

Turning to `CO/N=C(\C(=O)O)c1csc(NC(=O)CCl)n1`, the Potency result is “inactive”.

Turning to `O=C(CCBr)N1CCN(C(=O)CCBr)CC1`, the Potency entry was “inactive”.

For the compound `C[C@H]1COc2c(C3(N)CC3)c(F)cc3c(=O)c(C(=O)O)cn1c23`, the Potency result was “inactive”.

As to `O=C(O)Cc1c(Cl)ccc(Cl)c1Cl`, the Potency entry is “inactive”.

In the case of `Cc1ccc(NC(N)=O)cc1`, the Potency entry is “inactive”.

In the case of `COC(=O)c1c(C)cc(O)c(C)c1O`, the Potency entry was “inactive”.

For the compound `CN1CCN(C(=O)C2CCCCC2)CC1`, the Potency result was “inactive”.

Regarding `Cc1nnc(C(=O)NC(C)(C)c2nc(C(=O)NCc3ccc(F)cc3)c(O)c(=O)n2C)o1`, the Potency entry was “inactive”.

For `COC(=O)C(c1ccccc1Cl)N1CCc2sccc2C1` (stereo not drawn), the Potency entry is “inactive”.

Take `C=CC(=O)OCCOCCOCC`: the Potency entry was “inactive”.

Turning to `CN(C)c1ccncc1`, the Potency result is “inactive”.

As to `CCCOc1ccc(C(=O)OCCN(CC)CC)cc1N`, the Potency entry was “inactive”.

As to `COCCCOc1cc(C[C@@H](C[C@H](N)[C@@H](O)C[C@H](C(=O)NCC(C)(C)C(N)=O)C(C)C)C(C)C)ccc1OC`, the Potency result was “inactive”.

Regarding `O=C1c2ccccc2C(=O)N1CO`, the Potency result was “inactive”.
